Experiment [1] deals with Epidermal growth factor receptor (Homo sapiens), P00533 [T790M]. The settings on record: at 1 µM.
In experiment [2] the test system is Epidermal growth factor receptor (Homo sapiens), P00533 [L858R,T790M]. The settings on record: at 0.1 µM.
Experiment [3] shares this test system. As to conditions: at 1 µM.
Experiment [4] addresses Ephrin type-A receptor 2 (Homo sapiens) (UniProt P29317). As to conditions: at 0.1 µM.
Experiment [5] has the same target. The settings on record: at 1 µM.
In experiment [6] the target is T1, Ephrin type-A receptor 3 (Homo sapiens) (UniProt P29320).
T1 sequence (whole entry): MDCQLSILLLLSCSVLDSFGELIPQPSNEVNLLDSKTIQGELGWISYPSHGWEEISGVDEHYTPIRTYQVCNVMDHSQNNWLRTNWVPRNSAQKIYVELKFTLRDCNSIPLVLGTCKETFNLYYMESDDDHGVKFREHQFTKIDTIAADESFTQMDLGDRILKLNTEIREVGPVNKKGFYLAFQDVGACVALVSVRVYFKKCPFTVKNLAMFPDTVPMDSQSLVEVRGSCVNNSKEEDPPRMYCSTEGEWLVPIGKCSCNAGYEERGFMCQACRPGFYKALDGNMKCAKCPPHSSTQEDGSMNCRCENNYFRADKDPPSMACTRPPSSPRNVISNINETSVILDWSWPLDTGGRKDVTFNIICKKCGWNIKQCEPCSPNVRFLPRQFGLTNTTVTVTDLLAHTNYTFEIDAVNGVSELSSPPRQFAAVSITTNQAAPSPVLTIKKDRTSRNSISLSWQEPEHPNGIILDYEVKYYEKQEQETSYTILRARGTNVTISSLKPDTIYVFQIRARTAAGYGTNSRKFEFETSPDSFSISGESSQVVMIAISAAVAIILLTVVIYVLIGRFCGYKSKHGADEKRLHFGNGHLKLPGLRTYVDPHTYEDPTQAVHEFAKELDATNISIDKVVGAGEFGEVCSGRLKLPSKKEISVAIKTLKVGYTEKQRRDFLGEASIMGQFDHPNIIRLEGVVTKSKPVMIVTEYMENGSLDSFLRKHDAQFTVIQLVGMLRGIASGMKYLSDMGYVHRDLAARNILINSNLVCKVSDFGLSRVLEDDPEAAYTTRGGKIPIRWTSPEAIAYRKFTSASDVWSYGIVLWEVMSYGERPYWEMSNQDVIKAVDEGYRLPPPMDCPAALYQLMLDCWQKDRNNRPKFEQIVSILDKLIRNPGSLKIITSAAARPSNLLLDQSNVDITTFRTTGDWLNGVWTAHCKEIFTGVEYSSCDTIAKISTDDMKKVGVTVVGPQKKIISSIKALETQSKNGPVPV
The settings on record: at 0.1 µM.

For experiment [7], the target named is T1, Ephrin type-A receptor 3 (Homo sapiens). The settings on record: at 1 µM.
The target in experiment [8] is Ephrin type-A receptor 4 (Homo sapiens) (UniProt P54764). As to conditions: at 0.1 µM.
For experiment [9] the target is unchanged. As to conditions: at 1 µM.
The target in experiment [10] is T2, Ephrin type-B receptor 2 (Homo sapiens) (UniProt P29323).
T2 sequence (whole entry): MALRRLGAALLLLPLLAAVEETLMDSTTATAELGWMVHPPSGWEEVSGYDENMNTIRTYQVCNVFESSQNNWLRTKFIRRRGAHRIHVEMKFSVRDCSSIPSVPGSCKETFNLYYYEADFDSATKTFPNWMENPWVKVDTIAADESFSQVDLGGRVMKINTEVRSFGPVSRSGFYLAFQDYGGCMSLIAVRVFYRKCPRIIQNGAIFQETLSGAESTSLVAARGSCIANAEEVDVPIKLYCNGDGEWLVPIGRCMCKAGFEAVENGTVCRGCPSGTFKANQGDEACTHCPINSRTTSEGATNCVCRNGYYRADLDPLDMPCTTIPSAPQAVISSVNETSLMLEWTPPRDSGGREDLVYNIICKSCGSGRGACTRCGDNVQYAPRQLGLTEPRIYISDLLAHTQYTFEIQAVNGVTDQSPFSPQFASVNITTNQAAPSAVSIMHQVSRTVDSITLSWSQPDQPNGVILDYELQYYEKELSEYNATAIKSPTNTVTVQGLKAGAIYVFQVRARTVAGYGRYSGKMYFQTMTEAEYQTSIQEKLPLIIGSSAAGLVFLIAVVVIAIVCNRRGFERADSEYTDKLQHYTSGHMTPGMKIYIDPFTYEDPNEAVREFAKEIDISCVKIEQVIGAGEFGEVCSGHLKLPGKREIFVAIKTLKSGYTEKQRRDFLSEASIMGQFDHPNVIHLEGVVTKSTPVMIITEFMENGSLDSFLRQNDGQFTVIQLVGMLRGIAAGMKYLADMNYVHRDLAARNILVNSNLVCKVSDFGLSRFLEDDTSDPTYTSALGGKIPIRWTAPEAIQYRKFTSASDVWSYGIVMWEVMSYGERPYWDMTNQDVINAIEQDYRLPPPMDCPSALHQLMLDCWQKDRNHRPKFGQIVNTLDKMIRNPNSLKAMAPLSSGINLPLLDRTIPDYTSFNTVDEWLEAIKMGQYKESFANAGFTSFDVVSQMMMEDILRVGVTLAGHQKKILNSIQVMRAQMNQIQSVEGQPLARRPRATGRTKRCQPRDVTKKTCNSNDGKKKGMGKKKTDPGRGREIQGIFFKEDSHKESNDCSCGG
As to conditions: at 0.1 µM.

Experiment [11] deals with T2, Ephrin type-B receptor 2 (Homo sapiens). The settings on record: at 1 µM.
For experiment [12], the target named is T3, Ephrin type-B receptor 3 (Homo sapiens) (UniProt P54753).
T3 sequence (whole entry): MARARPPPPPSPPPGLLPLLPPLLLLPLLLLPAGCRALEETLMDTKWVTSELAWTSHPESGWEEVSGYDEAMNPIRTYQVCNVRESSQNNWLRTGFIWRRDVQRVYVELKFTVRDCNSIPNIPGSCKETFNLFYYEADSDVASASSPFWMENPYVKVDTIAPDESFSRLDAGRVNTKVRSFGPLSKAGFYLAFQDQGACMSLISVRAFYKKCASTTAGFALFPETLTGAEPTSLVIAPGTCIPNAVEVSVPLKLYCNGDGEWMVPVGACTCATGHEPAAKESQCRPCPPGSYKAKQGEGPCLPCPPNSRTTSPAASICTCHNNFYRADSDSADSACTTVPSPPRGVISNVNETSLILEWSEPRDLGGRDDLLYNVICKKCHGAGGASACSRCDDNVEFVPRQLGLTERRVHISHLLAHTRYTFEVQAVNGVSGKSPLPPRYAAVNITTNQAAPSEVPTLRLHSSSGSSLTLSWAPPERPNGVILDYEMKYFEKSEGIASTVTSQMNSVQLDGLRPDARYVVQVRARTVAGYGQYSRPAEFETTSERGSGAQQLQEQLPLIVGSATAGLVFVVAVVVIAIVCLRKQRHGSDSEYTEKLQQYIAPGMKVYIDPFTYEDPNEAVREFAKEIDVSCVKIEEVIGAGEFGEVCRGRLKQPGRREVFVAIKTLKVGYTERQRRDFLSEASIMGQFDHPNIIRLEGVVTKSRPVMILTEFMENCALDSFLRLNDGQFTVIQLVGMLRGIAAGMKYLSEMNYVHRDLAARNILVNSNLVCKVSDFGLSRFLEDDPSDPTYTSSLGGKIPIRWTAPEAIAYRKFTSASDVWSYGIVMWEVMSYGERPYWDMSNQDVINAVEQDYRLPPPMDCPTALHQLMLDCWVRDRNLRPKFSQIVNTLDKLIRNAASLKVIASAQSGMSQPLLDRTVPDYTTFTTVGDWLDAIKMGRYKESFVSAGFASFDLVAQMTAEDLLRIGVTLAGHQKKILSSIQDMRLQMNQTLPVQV
The settings on record: at 0.1 µM.

The target of experiment [13] is T3, Ephrin type-B receptor 3 (Homo sapiens). As to conditions: at 1 µM.
Experiment [14] has as its target T4, Ephrin type-B receptor 4 (Homo sapiens) (UniProt P54760).
T4 sequence (whole entry): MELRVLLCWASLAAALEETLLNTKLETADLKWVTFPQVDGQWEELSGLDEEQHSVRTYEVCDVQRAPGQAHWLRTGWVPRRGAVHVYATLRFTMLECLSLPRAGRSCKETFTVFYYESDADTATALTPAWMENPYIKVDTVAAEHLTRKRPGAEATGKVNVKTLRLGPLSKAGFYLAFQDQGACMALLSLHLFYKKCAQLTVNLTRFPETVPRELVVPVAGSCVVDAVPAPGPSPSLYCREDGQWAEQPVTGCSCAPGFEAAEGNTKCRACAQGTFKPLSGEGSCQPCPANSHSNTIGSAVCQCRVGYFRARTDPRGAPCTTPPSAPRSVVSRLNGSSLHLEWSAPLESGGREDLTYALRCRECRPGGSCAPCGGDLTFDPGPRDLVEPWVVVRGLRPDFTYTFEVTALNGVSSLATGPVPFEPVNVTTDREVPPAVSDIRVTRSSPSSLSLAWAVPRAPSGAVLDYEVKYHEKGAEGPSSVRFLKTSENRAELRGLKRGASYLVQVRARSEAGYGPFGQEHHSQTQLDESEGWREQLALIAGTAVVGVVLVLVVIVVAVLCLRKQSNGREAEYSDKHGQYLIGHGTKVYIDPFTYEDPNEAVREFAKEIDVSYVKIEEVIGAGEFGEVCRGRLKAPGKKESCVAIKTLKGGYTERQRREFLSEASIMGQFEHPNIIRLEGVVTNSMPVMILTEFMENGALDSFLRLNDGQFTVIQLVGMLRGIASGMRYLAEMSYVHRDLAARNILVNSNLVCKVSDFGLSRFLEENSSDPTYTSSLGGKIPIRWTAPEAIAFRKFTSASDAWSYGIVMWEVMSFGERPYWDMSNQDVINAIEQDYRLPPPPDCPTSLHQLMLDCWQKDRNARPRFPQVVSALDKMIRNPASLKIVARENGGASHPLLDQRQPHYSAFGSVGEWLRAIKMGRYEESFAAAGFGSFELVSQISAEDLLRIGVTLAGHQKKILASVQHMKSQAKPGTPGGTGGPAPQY
As to conditions: at 0.1 µM.

Experiment [15] has as its target T4, Ephrin type-B receptor 4 (Homo sapiens). As to conditions: at 1 µM.
In experiment [16] the target is Receptor tyrosine-protein kinase erbB-2 (Homo sapiens) (UniProt P04626). The settings on record: at 0.1 µM.
Experiment [17] has the same target. The settings on record: at 1 µM.
The target of experiment [18] is Receptor tyrosine-protein kinase erbB-4 (Homo sapiens) (UniProt Q15303). The settings on record: at 0.1 µM.
Experiment [19] has the same target. The settings on record: at 1 µM.
The target of experiment [20] is Tyrosine-protein kinase Fer (Homo sapiens) (UniProt P16591). The settings on record: at 0.1 µM.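 Also: reported figures are averaged percent inhibition of FER.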

For 3 compounds, inhibition results are on record in ChEMBL document CHEMBL1961873, “Compounds: GSK PKIS; Assays: Nanosyn kinase panel” (2012).

Structures are written as SMILES.

Chain of Receptor tyrosine-protein kinase erbB-2 (Homo sapiens) (P04626 whole entry): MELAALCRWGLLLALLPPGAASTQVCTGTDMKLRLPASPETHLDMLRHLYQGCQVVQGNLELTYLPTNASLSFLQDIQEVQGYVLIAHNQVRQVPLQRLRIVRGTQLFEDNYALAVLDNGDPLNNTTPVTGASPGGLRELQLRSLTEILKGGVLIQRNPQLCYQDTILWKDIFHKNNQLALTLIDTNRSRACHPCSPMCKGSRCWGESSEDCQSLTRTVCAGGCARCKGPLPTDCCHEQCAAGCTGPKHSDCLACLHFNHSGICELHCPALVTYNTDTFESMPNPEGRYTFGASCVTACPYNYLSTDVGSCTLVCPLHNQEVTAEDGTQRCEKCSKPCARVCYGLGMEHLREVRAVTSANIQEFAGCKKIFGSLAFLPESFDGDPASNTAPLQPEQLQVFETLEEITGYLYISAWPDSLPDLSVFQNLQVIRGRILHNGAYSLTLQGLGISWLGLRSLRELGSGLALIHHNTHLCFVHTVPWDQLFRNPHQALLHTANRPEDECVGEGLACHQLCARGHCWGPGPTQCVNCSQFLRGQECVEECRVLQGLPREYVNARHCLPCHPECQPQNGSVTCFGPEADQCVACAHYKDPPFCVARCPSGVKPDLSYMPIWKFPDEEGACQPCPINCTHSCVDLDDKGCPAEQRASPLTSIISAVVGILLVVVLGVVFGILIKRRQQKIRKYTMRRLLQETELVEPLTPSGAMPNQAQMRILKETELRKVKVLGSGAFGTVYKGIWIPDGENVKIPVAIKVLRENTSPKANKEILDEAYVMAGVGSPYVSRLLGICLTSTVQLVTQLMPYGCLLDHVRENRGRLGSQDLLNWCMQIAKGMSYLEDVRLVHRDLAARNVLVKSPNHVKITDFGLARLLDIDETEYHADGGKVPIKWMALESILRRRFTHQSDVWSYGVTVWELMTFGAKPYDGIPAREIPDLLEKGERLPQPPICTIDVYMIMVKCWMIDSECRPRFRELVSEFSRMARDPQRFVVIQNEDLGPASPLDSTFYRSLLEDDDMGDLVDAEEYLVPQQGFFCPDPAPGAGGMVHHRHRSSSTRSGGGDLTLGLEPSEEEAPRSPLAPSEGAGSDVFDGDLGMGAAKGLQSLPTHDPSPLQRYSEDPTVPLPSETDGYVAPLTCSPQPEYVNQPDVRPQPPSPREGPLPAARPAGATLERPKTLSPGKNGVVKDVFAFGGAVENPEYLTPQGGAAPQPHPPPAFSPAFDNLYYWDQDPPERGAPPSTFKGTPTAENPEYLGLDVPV
Chain of Receptor tyrosine-protein kinase erbB-4 (Homo sapiens) (Q15303 whole entry): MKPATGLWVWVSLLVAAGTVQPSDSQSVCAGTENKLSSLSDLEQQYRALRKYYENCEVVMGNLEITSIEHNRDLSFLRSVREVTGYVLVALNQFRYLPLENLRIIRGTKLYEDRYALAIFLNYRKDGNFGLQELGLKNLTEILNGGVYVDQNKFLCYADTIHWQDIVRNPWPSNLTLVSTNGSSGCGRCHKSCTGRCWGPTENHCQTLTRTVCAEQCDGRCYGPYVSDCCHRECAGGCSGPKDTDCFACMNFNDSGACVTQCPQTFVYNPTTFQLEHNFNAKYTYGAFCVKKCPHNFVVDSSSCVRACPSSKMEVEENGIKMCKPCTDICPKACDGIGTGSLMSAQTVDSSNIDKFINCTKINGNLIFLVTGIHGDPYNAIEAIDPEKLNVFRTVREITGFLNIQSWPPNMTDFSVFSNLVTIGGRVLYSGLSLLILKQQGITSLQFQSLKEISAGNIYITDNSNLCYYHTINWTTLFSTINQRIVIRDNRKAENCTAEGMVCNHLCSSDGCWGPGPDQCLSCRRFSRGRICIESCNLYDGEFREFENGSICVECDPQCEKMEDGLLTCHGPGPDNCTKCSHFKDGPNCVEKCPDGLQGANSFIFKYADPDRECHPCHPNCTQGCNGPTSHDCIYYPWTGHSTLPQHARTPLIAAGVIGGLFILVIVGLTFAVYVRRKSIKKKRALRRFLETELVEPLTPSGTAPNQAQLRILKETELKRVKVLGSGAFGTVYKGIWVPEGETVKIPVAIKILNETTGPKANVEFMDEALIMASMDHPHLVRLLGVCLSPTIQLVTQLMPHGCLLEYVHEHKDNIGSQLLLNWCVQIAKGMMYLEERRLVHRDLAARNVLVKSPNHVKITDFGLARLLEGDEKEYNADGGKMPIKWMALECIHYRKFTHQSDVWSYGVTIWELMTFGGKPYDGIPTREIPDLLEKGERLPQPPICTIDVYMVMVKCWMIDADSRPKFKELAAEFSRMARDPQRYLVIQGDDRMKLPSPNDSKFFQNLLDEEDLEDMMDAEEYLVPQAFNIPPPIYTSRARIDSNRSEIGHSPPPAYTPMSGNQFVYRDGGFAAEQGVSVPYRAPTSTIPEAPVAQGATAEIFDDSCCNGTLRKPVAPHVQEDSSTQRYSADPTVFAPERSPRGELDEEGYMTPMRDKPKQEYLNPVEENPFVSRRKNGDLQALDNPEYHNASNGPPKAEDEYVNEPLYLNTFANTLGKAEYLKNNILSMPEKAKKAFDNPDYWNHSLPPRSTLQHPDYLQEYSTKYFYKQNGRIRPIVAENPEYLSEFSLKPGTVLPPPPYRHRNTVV
Chain of Epidermal growth factor receptor (Homo sapiens), P00533 [L858R,T790M] (P00533 whole entry T790M/L858R, looked up): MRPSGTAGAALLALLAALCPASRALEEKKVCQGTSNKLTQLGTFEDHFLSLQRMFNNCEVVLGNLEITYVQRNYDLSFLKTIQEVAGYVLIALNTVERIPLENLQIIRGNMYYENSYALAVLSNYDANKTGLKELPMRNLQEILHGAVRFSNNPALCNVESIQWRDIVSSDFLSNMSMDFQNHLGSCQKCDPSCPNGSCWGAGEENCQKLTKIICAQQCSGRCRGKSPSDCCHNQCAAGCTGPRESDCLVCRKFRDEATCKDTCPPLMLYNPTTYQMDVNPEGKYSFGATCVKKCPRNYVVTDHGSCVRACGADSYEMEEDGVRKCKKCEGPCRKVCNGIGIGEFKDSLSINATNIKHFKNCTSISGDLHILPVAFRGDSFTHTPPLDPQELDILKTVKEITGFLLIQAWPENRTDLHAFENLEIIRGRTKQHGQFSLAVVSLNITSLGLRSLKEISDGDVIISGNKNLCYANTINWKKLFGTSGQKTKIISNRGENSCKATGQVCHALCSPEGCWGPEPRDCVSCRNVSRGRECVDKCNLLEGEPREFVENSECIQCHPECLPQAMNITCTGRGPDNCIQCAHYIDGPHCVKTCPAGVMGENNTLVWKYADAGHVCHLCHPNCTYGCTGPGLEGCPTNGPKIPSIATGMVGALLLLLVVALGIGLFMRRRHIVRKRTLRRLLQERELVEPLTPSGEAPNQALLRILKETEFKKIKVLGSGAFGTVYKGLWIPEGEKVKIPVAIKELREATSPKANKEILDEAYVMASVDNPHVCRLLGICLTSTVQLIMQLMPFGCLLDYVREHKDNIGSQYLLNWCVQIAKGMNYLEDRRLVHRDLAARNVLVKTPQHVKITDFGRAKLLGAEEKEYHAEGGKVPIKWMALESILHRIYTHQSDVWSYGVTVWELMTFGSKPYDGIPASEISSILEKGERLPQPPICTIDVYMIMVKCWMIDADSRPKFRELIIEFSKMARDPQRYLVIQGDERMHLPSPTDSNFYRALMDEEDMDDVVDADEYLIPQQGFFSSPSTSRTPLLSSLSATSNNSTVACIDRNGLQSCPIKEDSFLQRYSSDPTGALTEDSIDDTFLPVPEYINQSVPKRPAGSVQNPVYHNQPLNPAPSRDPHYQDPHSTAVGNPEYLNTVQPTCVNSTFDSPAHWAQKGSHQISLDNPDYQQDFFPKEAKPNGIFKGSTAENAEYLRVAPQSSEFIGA
Chain of Tyrosine-protein kinase Fer (Homo sapiens) (P16591 whole entry, looked up): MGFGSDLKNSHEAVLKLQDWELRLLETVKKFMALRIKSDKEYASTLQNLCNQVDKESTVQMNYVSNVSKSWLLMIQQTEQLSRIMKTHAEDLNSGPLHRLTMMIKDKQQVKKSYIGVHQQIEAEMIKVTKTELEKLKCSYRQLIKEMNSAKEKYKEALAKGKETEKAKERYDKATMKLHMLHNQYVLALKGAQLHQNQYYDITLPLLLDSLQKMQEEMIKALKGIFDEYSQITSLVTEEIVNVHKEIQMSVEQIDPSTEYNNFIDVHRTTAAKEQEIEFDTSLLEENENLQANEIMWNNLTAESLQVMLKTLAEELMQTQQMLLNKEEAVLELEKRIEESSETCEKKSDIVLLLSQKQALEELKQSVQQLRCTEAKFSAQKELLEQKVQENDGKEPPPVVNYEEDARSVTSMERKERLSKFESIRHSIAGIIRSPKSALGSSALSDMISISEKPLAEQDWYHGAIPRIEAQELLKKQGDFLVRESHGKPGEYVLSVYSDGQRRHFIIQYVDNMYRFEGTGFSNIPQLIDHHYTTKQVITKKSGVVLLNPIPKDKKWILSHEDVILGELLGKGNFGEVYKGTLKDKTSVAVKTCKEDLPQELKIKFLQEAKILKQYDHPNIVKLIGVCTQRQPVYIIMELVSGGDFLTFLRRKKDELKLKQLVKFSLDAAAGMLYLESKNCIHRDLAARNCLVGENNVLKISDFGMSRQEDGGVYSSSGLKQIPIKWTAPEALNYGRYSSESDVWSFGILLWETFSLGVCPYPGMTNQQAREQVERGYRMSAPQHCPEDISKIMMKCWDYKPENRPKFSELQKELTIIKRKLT

For the compound `CCn1c(-c2nonc2N)nc2ccccc21`, the inhibition in experiment [1] is -1.8%; in experiment [2], 2%; in [3], -0.39%; in experiment [4], -0.14%; in experiment [5] it was 0.64%; in [6], 5.44%. Also, the inhibition in experiment [7] came out at 3.08%; in experiment [8], 7.78%; in experiment [9], 9.13%; in experiment [10], 6.72%; in experiment [11], 10.1%; in [12], 5.49%. Further, the inhibition in experiment [13] is 2.17%; in [14] it was 1.03%; in experiment [15] it was 1.88%; in [16], 0.88%; in experiment [17] it was -2.17%; in experiment [18], 12.3%. Moreover, the inhibition in [19] turned out to be 12.3%; in [20], 5.9%.
Consider `Cc1cccc(Nc2ncc(-c3ccccc3)o2)c1`, for which the inhibition in experiment [1] was 2.62%; in experiment [2] it was -0.51%; in experiment [3], 1.2%; in experiment [4], 2.27%; in experiment [5] it was 1.53%; in experiment [6], 2.3%. For the same compound, the inhibition in [7] was determined as 2.7%; in experiment [8], 5.68%; in experiment [9], 5.88%; in experiment [10], 0.55%; in experiment [11], 2.78%; in [12] it was 1.56%. Further, the inhibition turned out to be 2.29% in experiment [13]; 2.8% in experiment [14]; 3.6% in [15]; 2.48% in [16]; 2.62% in [17]; 3.46% in experiment [18]. In addition, the results for the inhibition in [19] and in [20] were 8.57% and 3.24%, respectively.
In the case of `NC(=O)c1sc(-n2cnc3ccc(C(F)(F)F)cc32)cc1OCc1ccccc1Br`, the inhibition was 4.07% in experiment [1]; -0.44% in [2]; 3.88% in experiment [3]; -2.06% in [4]; -1.67% in experiment [5]; 2.19% in experiment [6]. Also, the inhibition in experiment [7] is 5.58%; in experiment [8], 10.1%; in experiment [9], 8.59%; in experiment [10] it was 5.67%; in [11], 7.8%; in experiment [12], 7.23%. Besides, the inhibition is 4.9% in experiment [13]; -1.54% in experiment [14]; 0.48% in experiment [15]; 1.83% in [16]; 1.49% in [17]; 6.27% in experiment [18]. Further, the inhibition in experiment [19] turned out to be 10.9%; in experiment [20], 2.63%.
